Laboratory results taken from PubChem BioAssay (NCI).
This is part of a sample that, as a whole, favours compounds with a hit. Of some 83,000 tested, about 20% had one in any assay.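 Percent growth is the endpoint: 0 to 100 indicates growth inhibition (40 means 60% inhibition), 0 means no net growth, and negative values indicate cell death.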 Unmarked numbers belong to inactive results. The source made the active and inactive calls.

system: SNB-19 CNS; assay: NCI-60 one-dose screen, 48 h (100 = growth as untreated, 0 = no growth, -100 = all killed); conditions: 10 µM unless noted
Experimental: Growth inhibition of the SNB-19 human tumor cell line is measured as a screen for anti-cancer activity. Cells are grown in 96 well plates and exposed to the test compound for 48 hours. Compounds are tested at a single concentration, which is 10^-5 M for most compounds. The reported endpoint is percent growth (GI% or GIPRCNT), where numbers from 0 - 100% represent growth inhibition, and numbers from -100% - 0 represent cell death. For example, a value of 40 represents 60% growth inhibition. A value of 0 means no net growth occurred over the course of the experiment. A value of -40 indicates 40% of cells at the beginning of the experiment died by the end of the experiment. A value of -100 means all cells are dead at the end of the experiment.
NCI-60 Human Tumor Cell Lines Screen was performed using the standard one-dose NCI protocol, which is described in more detail at https://dtp.cancer.gov/discovery_development/nci-60/default.htm.
Compounds with GIPRCNT values below 10 were considered active. Activity score was based on GIPRCNT using the following formula: […]
Score is 0 for GIPRCNT values of 100 or above, 50 for GIPRCNT values of 0, and 100 for GIPRCNT values of -100.

| Structure (SMILES) | growth |
| --- | --- |
| Cc1ccc2c(c1)nc(-c1ccccc1)n2CC(=O)N=Nc1c(O)[nH]c2ccc(Br)cc12 | -30.8% (active) |
| CC1(c2cc3cc(Br)ccc3oc2=O)NC(=O)c2c(/C=C/C(=O)OC3CC4CCC3(C)C4(C)C)cccc2N1 (stereo not given) | 72% |
| O=C(COc1ccc(NC(=O)Nc2ccc(Cl)c(Cl)c2)cc1)N=Nc1c(O)[nH]c2ccc(Cl)cc12 | -13.8% (active) |
| Cc1ccc([C@H]2C(C(=O)c3ccc(Cl)cc3)C3(N[C@@H]2c2ccccc2)C(=O)Nc2ccc(Cl)cc23)cc1 (stereo not given in full) | 66.2% |
| NS(=O)(=O)c1ccc(N=Nc2c(O)n(CC(=O)Nc3ccccc3)c3ccccc23)cc1 | 20.2% |
| Cc1ccc([C@H]2C(C(=O)c3ccc(Cl)cc3)C3(N[C@@H]2c2ccccc2)C(=O)Nc2ccccc23)cc1 (stereo not given in full) | 41% |
| CN(C)CCn1c2ccccc2c2nc3cc4ccccc4cc3nc21 | 28.9% |
| Cc1cc2nc3c4ccccc4n(CCCN(C)C)c3nc2cc1C | -8.61% (active) |
| N/C(=N\c1nc2ccccc2s1)NC(=O)NCCCCCCO | 51.6% |
| COc1ccc2[nH]cc(-c3nc(N)nnc3-c3cn(C)c4ncccc34)c2c1 | 63.8% |
| COc1cccc(COc2ccc(NC(=O)Nc3ccc(Cl)c(C(F)(F)F)c3)cc2)c1 | 24.6% |
| CCCS(=O)(=O)N1CCCC(C(=O)Nc2nc3ccc(NC(=O)c4ccc(F)c(OC)c4F)cc3s2)C1 (stereo not given) | 63.7% |
| CCOC(=O)C(N=Nc1ccc(S(=O)(=O)N=C(N)N)cc1)C(C)=O (stereo not given) | 101% |
| Cc1cccc(Nc2nc3ccccc3nc2/C=C/c2ccc(F)cc2)c1 | 92.8% |
| O=C1C(=Nc2ccc(F)c(Cl)c2)c2cccc3cccc1c23 | 71.2% |
| O=C(N/N=C/c1ccc(-c2ccc(O)cc2)o1)c1[nH]c2ccc(Br)cc2c1-c1ccccc1 | 10.3% |
| CCCSc1nc(Nc2ccc(S(N)(=O)=O)cc2)c(C#N)c(-c2cc(OC)c(OC)c(OC)c2)n1 | 43.8% |
| Clc1cccc(N/N=C/c2c[nH]c3ccc(Br)cc23)n1 | 20.5% |
| CN1CCN(c2ccc3c(c2)nc(NNC(=O)c2ncccn2)c2cccn23)CC1 | 16.5% |
| CCN(CC)c1ccc(/C=N/Nc2nc(-c3ccc(Br)cc3)cs2)c(O)c1 | 107% |

| Structure (SMILES) | growth |
| --- | --- |
| N/C(=N\c1nc2ccccc2s1)NC(=O)Nc1ccc(Cl)cc1Cl | -23.5% (active) |
| O=C(Cn1nc(-c2ccccc2)ccc1=O)N/N=C/c1ccc(N2CCOCC2)cc1 | 89.9% |
| CN1CCN(c2ccc(C(=O)/C=C/c3ccc(Br)cc3)cc2)CC1 | 31.4% |
| COc1ccc(-c2ccnc(SCc3cc4ccccc4[nH]c3=O)n2)cc1OC | -7.41% (active) |
| COc1cc2c(c(OC)c1OC)C(=O)CC(c1cccc(NC(=O)c3cccc([N+](=O)[O-])c3)c1)O2 (stereo not given) | 52.6% |
| C=C1CC[C@@H]2[C@]3(C)COC(c4cn(-c5ccccc5)nc4-c4ccccc4)O[C@@H]3CC[C@@]2(C)[C@@H]1C/C=C1/C(=O)OC[C@H]1O (stereo not given in full) | -60.8% (active) |
| C#CCOc1ccc(/C=N/Nc2nc(-c3cc4cc(Br)ccc4oc3=O)cs2)cc1OC | 49.6% |
| C=C1CC[C@@H]2[C@]3(C)COC(c4cn[nH]c4-c4ccccc4)O[C@@H]3CC[C@@]2(C)[C@@H]1C/C=C1/C(=O)OCC1O (stereo not given in full) | 45.3% |
| O=c1[nH]c2ccc(Cl)cc2cc1CSc1nccc(-c2ccc(Cl)cc2)n1 | 40.4% |
| NC(=S)Nc1cccc(NC(N)=S)c1 | 88.3% |
| Cc1ncsc1-c1ccc(CNC(=O)[C@@H]2C[C@@H](O)CN2C(=O)[C@@H](NC(=O)C2(F)CC2)C(C)(C)C)c(OCCOCCOCCOCCOc2nc(Nc3cc(S(C)(=O)=O)ccc3N[C@@H](c3cccc4c3OC(F)(F)O4)c3ncccc3Cl)nc(N3CCNCC3)n2)c1 | 64.8% |
| COc1cc2oc(-c3cccc(C(=O)Nc4ccc(Cl)cc4)c3)cc(=O)c2c(OCCNC(=O)[C@H](CO)NC(=O)OC(C)(C)C)c1OC | 29.7% |
| O=C(/C=C/c1cccc(OCc2ccccc2)c1)c1nc2ccccc2[nH]1 | 53.6% |
| COC(=O)/C=C/c1cccc2c1C(=O)NC(C)(c1cc3cc4ccccc4cc3oc1=O)N2 (stereo not given) | 49.7% |
| COc1ccc(C(=O)/C=C/c2ccc(OCc3ccc(F)cc3)c(OC)c2)cc1OC | 15.4% |
| CCCCc1c(Nn2cnnn2)no[n+]1[O-] | 72.3% |
| NS(=O)(=O)c1ccc(CCNC(=O)CSc2ccc(-c3ccc(Br)cc3)nn2)cc1 | 61.5% |
| COc1ccc(-c2nc3cc(C)ccc3n2CC(=O)N=Nc2c(O)[nH]c3ccc(Br)cc23)cc1 | 29.2% |
| COc1ccc(/C=N/NC(=O)Cn2nc(Cc3ccc(OC)cc3)c3onc(C)c3c2=O)cc1 | 56.3% |
| N/C(=N\c1nc2ccccc2s1)NC(=O)Nc1c(Cl)cccc1Cl | 54.7% |
